Our source for the sensor-assay potency score (higher = more potent) values is the OligoGym collection.

Targets include HES7; HERC1; HERC3; HEPH; HHATL; HIST1H4A; HIST2H3A; HMX2; HMP19; HNF1A; HNRNPL.
What all share (test): pooled miR-30 sensor sort-seq; sequence = guide strand
Conditions in all cases: shRNA
Further: reference of the scale not given here.

The sequence ATATAGACCACATCTCACCCGC came in with a sensor-assay potency score (higher = more potent) with HES7 of -0.0228.

In the experiment with HERC1, TATTGTAACCCACTTCTGCGGT returned a sensor-assay potency score (higher = more potent) of -0.596.

In the case of TTCAGCTTTTGTATTAACCTGG, the sensor-assay potency score (higher = more potent) with HERC3 worked out at 0.299.

In the case of TTGTCCATGTCGATTGAGCGGC, the sensor-assay potency score (higher = more potent) with HERC1 is -0.831.

Sequence TTCTCCAACCAGCTTAACCTTC registered a sensor-assay potency score (higher = more potent) with HERC1 of -1.11.

ATAATATCTGAACAACACCATT: in the experiment with HERC3, the sensor-assay potency score (higher = more potent) was -1.67.

For the sequence TAACTTCTCAAATAACACCCTA, the sensor-assay potency score (higher = more potent) with HERC3 was -0.57.

In turn, AAACCGGACAAGTAGCAGCTGG showed a sensor-assay potency score (higher = more potent) with HES7 of -0.705.

In the experiment with HERC1, TAACAGACACATCCTTTCGATA returned a sensor-assay potency score (higher = more potent) of -0.966.

Consider TTCCGGAGGTTCTGGTCCCGGG, for which the sensor-assay potency score (higher = more potent) with HES7 was -1.41.

In the experiment with HES7, TTTGGGGCGCAGATAGCCGTGC yielded a sensor-assay potency score (higher = more potent) of -0.737.

On to AGCGGCTTGAGCATCTTGGGGC, for which, in the experiment with HES7, the sensor-assay potency score (higher = more potent) was -0.755.

The sequence TACATTGAGTAACTTCTTGTAG showed a sensor-assay potency score (higher = more potent) with HERC3 of 0.402.

In the experiment with HES7, TTCGCTCCCTCAAGTAGCCCAC had a sensor-assay potency score (higher = more potent) of -0.598.

In the experiment with HERC1, TATTCATGTAAAACTGTCCTTT displayed a sensor-assay potency score (higher = more potent) of -0.17.

TCCGCTTTCTCCAGCTTCGGGT came in with a sensor-assay potency score (higher = more potent) with HES7 of -1.29.

On to TAGCTTTCTCTGTCGATGTTGG, for which, in the experiment with HEPH, the sensor-assay potency score (higher = more potent) is -0.344.

Turning to TAGTGGTTGAGAAACATTCTAA, in the experiment with HERC1, the sensor-assay potency score (higher = more potent) is -0.582.

TTGTGCTCTACAAAACACGTGT displayed a sensor-assay potency score (higher = more potent) in the experiment with HERC3 of 0.203.

Turning to TTATGTTCTTATAACATCTATG, the sensor-assay potency score (higher = more potent) in the experiment with HERC1 is -0.965.

Sequence TTATCTAGTACTTTGCTGGGGT returned a sensor-assay potency score (higher = more potent) with HERC3 of 0.669.

As to TAGAAGTTGTACTTGAGCAGGT, in the experiment with HHATL, the sensor-assay potency score (higher = more potent) turned out to be 0.918.

TAGTAGATTCTAGCACTCCATG returned a sensor-assay potency score (higher = more potent) with HEPH of -1.17.

As to AACACCTTGAGCACCCCGCGAG, the sensor-assay potency score (higher = more potent) with HIST1H4A was -0.99.

TGTCACGCAACACCTTGCGGTG: the sensor-assay potency score (higher = more potent) with HIST1H4A is -1.69.

The sequence TTGGGCATAATGGTCACGCGCT returned a sensor-assay potency score (higher = more potent) in the experiment with HIST2H3A of -0.549.

In the experiment with HIST2H3A, AAGTCCTGCGCGATCTCGCGTA gave a sensor-assay potency score (higher = more potent) of -1.16.

In the experiment with HMX2, TTAAAGTCCGAGTGCGAAGGAG displayed a sensor-assay potency score (higher = more potent) of -0.61.

Regarding TGAAGCTGGAGACGCCACCGGC, the sensor-assay potency score (higher = more potent) in the experiment with HMX2 is -0.77.

For TTGTACATGAGCCTGACTCGGC, the sensor-assay potency score (higher = more potent) with HMP19 was -0.338.

In the experiment with HMP19, TTCTTGTCTTCACAATCACCTT showed a sensor-assay potency score (higher = more potent) of -1.21.

In turn, TCGAGCTGGTACACCTGGCTGC came in with a sensor-assay potency score (higher = more potent) in the experiment with HMX2 of -0.393.

With TTCTGTACTCAGCAGGCTGTGG, in the experiment with HNF1A, the sensor-assay potency score (higher = more potent) was -0.687.

TTGATGACCGGCACACTCTGTG had a sensor-assay potency score (higher = more potent) with HNF1A of 0.355.

As to TACAGCACCAGGCTGCTGGAGG, in the experiment with HNF1A, the sensor-assay potency score (higher = more potent) was -0.908.

In the experiment with HNRNPL, TTAAGGTTAAGTAAGCCTCTAC displayed a sensor-assay potency score (higher = more potent) of 0.152.

In the experiment with HNF1A, TAGCGTCTCTCGCTCCTCCTTG returned a sensor-assay potency score (higher = more potent) of -0.628.

With TACAGTGTTGTCTTGTAACTGG, in the experiment with HMP19, the sensor-assay potency score (higher = more potent) is -0.189.

For TACAGCGTAGCCATCAGCCATC, in the experiment with HNRNPL, the sensor-assay potency score (higher = more potent) is -1.38.

The sequence TTCGGCACCCGGAACTTCCCTT came in with a sensor-assay potency score (higher = more potent) with HMP19 of -0.311.

Turning to TCTTCTTCTTGGCCGCGCCGGC, in the experiment with HMX2, the sensor-assay potency score (higher = more potent) was -1.36.

The sequence ATAGTGTAAAGAACATCCGTGG registered a sensor-assay potency score (higher = more potent) in the experiment with HNRNPL of -0.231.

TCTTGTCTTCACAATCACCTTT showed a sensor-assay potency score (higher = more potent) with HMP19 of -0.0794.

TATCGGTTCAGACAACTCCAGC: the sensor-assay potency score (higher = more potent) with HMP19 is -1.43.

In the experiment with HNF1A, ATCGTCGTCCGTCTCGTCCTCG displayed a sensor-assay potency score (higher = more potent) of -0.832.

Take TGGAACCAAGTCTTTACCTGGG: the sensor-assay potency score (higher = more potent) with HMX2 was -0.326.

TTATAGACGAATCCCTCTGGGC gave a sensor-assay potency score (higher = more potent) with HMP19 of -0.74.

For TAGGACTTGACCATCTTCGCCA, the sensor-assay potency score (higher = more potent) in the experiment with HNF1A amounted to 0.419.

Sequence TTGTAGACACGCACCTCCGTGA returned a sensor-assay potency score (higher = more potent) with HNF1A of -0.58.

With TAAACCACCAGGAACACGATGC, the sensor-assay potency score (higher = more potent) in the experiment with HMP19 was -0.408.

TAAAGTCCGAGTGCGAAGGAGA yielded a sensor-assay potency score (higher = more potent) in the experiment with HMX2 of -1.28.

In turn, TTCTTTAAAGTCCGAGTGCGAA registered a sensor-assay potency score (higher = more potent) with HMX2 of -1.59.

With TACTTCTGCAGTCTCACTGGTC, the sensor-assay potency score (higher = more potent) with HNF1A is -0.169.

TGTATAGGTTGTAGAGAGGTAA returned a sensor-assay potency score (higher = more potent) with HMX2 of -0.622.

For the sequence TTGTTCTTCTGTTCCGGCTGAT, the sensor-assay potency score (higher = more potent) in the experiment with HMP19 is 0.313.

Regarding TTCTCTTCTTTAAAGTCCGAGT, the sensor-assay potency score (higher = more potent) in the experiment with HMX2 was -1.

In turn, TGGTTGGTAGCTCATCACCTGT gave a sensor-assay potency score (higher = more potent) with HNF1A of -1.74.

ATGGACTGGATGGTGAAGCTGG registered a sensor-assay potency score (higher = more potent) with HMX2 of -1.05.

Sequence TTGGTTCCCTTCTCGCTGGGGT had a sensor-assay potency score (higher = more potent) in the experiment with HMP19 of 0.36.

With TTGCTGGAGTCTGAGCTCTGGT, the sensor-assay potency score (higher = more potent) with HNF1A is -1.14.
